# Calls of active or inactive are those of the source. No rule for the calls is given here.
# Target: Histone deacetylase 1 (Homo sapiens) (UniProt Q13547)
# Experiment: recombinant HDAC1 deacetylase inhibitors – biochemical, HDAC isoform panel, selectivity assay for E-cadherin restoration project, profiling panel (AID 651918)
# Conditions: recombinant HDAC1, fluorogenic peptide substrate deacetylation; series mostly up to 10 µM
# Histone deacetylase 1 (Homo sapiens), sequence (Q13547 whole entry, looked up, canonical isoform): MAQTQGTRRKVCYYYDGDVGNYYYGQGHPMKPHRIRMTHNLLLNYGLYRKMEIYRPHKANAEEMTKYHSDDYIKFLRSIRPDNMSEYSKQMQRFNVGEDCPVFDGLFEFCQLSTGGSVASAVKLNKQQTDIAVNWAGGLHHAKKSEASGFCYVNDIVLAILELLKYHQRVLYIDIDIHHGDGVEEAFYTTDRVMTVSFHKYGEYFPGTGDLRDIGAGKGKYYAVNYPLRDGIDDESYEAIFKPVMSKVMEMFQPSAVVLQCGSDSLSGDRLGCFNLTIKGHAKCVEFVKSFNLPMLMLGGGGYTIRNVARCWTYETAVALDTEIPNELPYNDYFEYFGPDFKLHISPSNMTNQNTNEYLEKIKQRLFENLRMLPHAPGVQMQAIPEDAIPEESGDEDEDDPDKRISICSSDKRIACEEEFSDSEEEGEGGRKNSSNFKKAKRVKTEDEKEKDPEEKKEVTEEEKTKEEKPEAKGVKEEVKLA
smiles,measurement,value
O=C(NCCCNC(=O)c1ccc[nH]c1=O)c1cc(-c2ccccc2)on1,outcome,inactive

# From PubChem BioAssay AID651918 (Vanderbilt Specialized Chemistry Center, 2012)
